Screens from PubChem.
Most compounds without a hit are left out; they make up all but 4% or so of the library.
CCHF vOTU inh: blocks the CCHF virus ovarian tumor domain protease; CCHFV vOTU protease, Pep-AMC fluorescence; inhibition, % at 11.5 µM; 370,000 compounds, 0.55% hits; AID 651958; also: 0% = vehicle wells with enzyme and 100% = no enzyme wells
GDH-TPI counter: counter-screen for M. tuberculosis FBA inhibitors: GDH-TPI coupled enzymes; AID 588335; GDH-TPI coupled enzyme counterscreen, NADH absorbance; inhibition, % at 4.8 µM; 360,000 compounds, 1.2% hits;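 also: 0% = DMSO wells and 100% = wells lacking the enzyme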
Mtb FBA inh: Mtb fructose-bisphosphate aldolase inhibition; P9WQA3; purified M. tuberculosis FBA, fluorescence read-out; inhibition, % at 1 µM; 360,000 compounds, 2.3% hits; AID 588726; in the data active = inhibition above about 27%;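 also: 0% = vehicle and 100% = reference inhibitor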
Target sequence (P9WQA3 whole entry, looked up): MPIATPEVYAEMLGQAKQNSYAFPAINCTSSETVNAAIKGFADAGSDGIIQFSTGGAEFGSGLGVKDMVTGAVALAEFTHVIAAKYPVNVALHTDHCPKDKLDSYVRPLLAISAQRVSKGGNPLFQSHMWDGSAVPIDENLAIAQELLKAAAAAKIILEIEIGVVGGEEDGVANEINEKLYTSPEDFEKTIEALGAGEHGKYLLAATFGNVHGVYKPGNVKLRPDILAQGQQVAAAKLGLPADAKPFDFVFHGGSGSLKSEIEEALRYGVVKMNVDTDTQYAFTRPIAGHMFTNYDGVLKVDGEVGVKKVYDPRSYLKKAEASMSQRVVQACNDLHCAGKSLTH
Mtb bLac sens: beta-lactam sensitization of Mtb H37Rv. inhibition, % at 25 µM. 330,000 compounds, 0.27% hits. M. tuberculosis H37Rv growth with meropenem, percent inhibition. AID 434955; call rule not given here;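 also: growth measured after seven days incubation then overnight dye step; 0% = bacteria only wells and 100% = bacteria with antibiotic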
MazF activator: increases E. coli MazEF RNase cleavage of RNA | 350,000 compounds, 0.32% hits | activation, % at 20 µM | FAM/BHQ RNA-DNA oligo cleavage fluorescence, 5 h | P0AE70; in the data active = activation above about 50%
Target sequence (P0AE70 whole entry, looked up): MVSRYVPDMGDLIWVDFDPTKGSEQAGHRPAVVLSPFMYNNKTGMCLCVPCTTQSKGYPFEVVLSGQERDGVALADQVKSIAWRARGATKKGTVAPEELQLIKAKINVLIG
* = called active by the depositor; ? = inconclusive; . = no result given; + = active, no number. Rule as the data show it, unless noted: active = inhibition above about 30%; inactive = the rest.

SMILES	CCHF vOTU inh	GDH-TPI counter	Mtb FBA inh	Mtb bLac sens	MazF activator
Cc1cc(=O)oc2c3c(cc(OCC(=O)NCC4CCC(C(=O)O)CC4)c12)OC(C)(C)CC3 (centres undefined)	-206	17	+	-5	3
O=C1NC(=S)N/C1=C\c1ccccc1OCc1ccc(C(=O)O)cc1	8	42*	0	-7	2
CCOc1ccc(CCNC(=O)COC(=O)c2nc(Cl)ccc2Cl)cc1OCC	-6	3	7	-2	-5
Cn1cccc1C(=O)N1CCN(S(=O)(=O)c2ccc(C(C)(C)C)cc2)CC1	4	.	.	.	.
O=C(COC(=O)c1cnccn1)Nc1cc(S(=O)(=O)N2CCOCC2)ccc1Cl	8	-5	1	-6	14
COc1ccc(/C=N/NC(=O)c2cccc([N+](=O)[O-])c2)cc1O	10	32*	-2	0	-7
O=C(NN=Cc1ccc2c(c1)OCO2)C1CC1	11	23	-1	.	2
Cc1nn(-c2ccccc2)c2sc(C(=O)N3CCN(C(c4ccccc4)c4ccc(Cl)cc4)CC3)cc12 (centres undefined)	1	.	.	.	.
NS(=O)(=O)c1ccc(N2N=C(c3ccccc3)CC2c2ccccc2Cl)cc1 (centres undefined)	-167	25	188*	.	-3
Cc1ccc(N=C2NC(=O)/C(=C/c3cccnc3)S2)c(C)c1	0	33*	-1	4	-3
O=C(/C=C/c1ccco1)Nc1ccccn1	-11	73*	0	-5	-2
O=[N+]([O-])c1cncc2[nH]cnc12	-6	.	.	.	.
CCOc1cccc(/C=N\NC(=O)c2cnccn2)c1O	7	.	.	.	.
Cc1nn(-c2ccc(Cl)cc2)c(Cl)c1/C=N/NC(=O)c1ccc(NS(=O)(=O)c2cccs2)cc1	5	32*	-3	84	-12
Cc1c(C)c2ccc(OCC(=O)N[C@@H](Cc3c[nH]c4ccccc34)C(=O)O)cc2oc1=O	-1	27	10	-3	0
CCOC(=O)c1c(C)oc2ccc(OS(C)(=O)=O)cc12	13	-7	-2	-6	3
COC(=O)C1CN(Cc2cn(Cc3ccc(OC)cc3)nn2)CCS(=O)(=O)N1Cc1ccc(OC)cc1 (centres undefined)	-3	.	.	.	.
CC(=O)c1sc(Nc2ccccn2)nc1C	25	47*	2	-6	-4
Cc1[nH]c2ccccc2c1CC(=O)Nc1ccc(Nc2cccnc2)c(-c2ccc(Cl)c(Cl)c2)c1	-6	.	.	.	.
Cc1onc(-c2ccc(Cl)cc2)c1-c1ccn(S(=O)(=O)c2ccccc2Cl)n1	-4	.	.	.	.
COC(=O)[C@]12C[C@H](CC(=O)N3CCOCC3)C(=O)N(Cc3ccc(Cl)cc3Cl)C1=C[C@H](C(C)(C)C)O[C@@H]2C	12	.	.	.	.
CNc1cncc(-c2ccc(CN(C)C)cc2)n1	-300	6	+	.	.
Cc1ccc(C(=O)N2CCC[C@@H]2C(=O)N2CCC[C@H]2C(=O)NCc2ccccc2)cc1	3	.	.	.	.
Cc1cc(C)c2c(n1)nn1c(NCCCN(C)C)cc(C)nc21	-293	5	+	-3	7
N#CC(C(=S)Nc1ccccc1)c1nc2ccccc2[nH]1 (centres undefined)	1	62*	-1	10	-1
SMILES	CCHF vOTU inh	GDH-TPI counter	Mtb FBA inh	Mtb bLac sens	MazF activator
Cc1ccc(NC(=O)/C=C/c2ccco2)nc1	1	32*	0	2	-2
CN1C(=S)N(c2cccnc2)C(=O)/C1=C\c1ccc(N(C)C)cc1	10	6	-29	.	-90
COc1ccc2cc3cc(C(=O)N4CCCCCC4)oc3nc2c1	.	39*	86*	4	2
COc1ccc2[nH]c(C(=O)NCc3ccccc3)c(C)c2c1	-15	3	40*	-1	0
Cc1ccc(O)c(C2=Nc3ccccc3N=C(c3ccco3)C2)c1	-7	17	0	2	82*
CCOc1ccc(-n2c(SCC(=O)Nc3ccc(S(=O)(=O)Nc4nccs4)cc3)nnc2-c2ccc(C(C)(C)C)cc2)cc1	22	.	.	.	.
CS(=O)(=O)N1CCC(C(=O)NCC2COc3ccccc3O2)CC1 (centres undefined)	-3	.	.	.	.
Cc1c(C(=O)O)cccc1-n1c(C)cc(/C=C(/C#N)C(=O)NCc2ccccc2)c1C	13	13	0	0	0
O=C(NC1CC2CCCC(C1)N2C(=O)Nc1ccc(Cl)c(C(F)(F)F)c1)C1CC1 (centres undefined)	11	0	1	-12	4
CC1=C(/C=C/C(C)=C/C=C/C(C)=C\C(=O)O)C(C)(C)CCC1	2	6	5	-6	4
COCc1ccc(-c2ccc3c(c2)c(C#Cc2ccsc2)c(-c2cc(OC)cc(OC)c2)n3C)cc1	1	33*	3	-5	-3
O=c1c(O)cccc2cc(O)c(O)c(O)c12	10	22	-5	6	281*
CC(=O)Nc1cncc(-c2ccc(CN(C)C)cc2)n1	-3	6	5	.	.
COC[C@H]1CCCN1c1ccc2c(c1)OCCCN(C1CC1)S2(=O)=O	-8	.	.	.	.
O=C1OCCN1C(=O)[C@H]1[C@H](c2ccccc2)C(c2ccccc2)=NN1c1ccc(Br)cc1	-60	16	43*	.	-7
O=[N+]([O-])c1ccc(O)c(/C=N/Nc2ccccn2)c1	13	38*	-7	89	2
CN(C)S(=O)(=O)c1cccc(NC(=O)COC(=O)c2cc(-c3cccc(Br)c3)nc3ccccc23)c1	6	32*	-3	13	-2
O=C(c1ccc(N2CCN(C3CC(=O)N(Cc4cccs4)C3=O)CC2)cc1)c1cccnc1 (centres undefined)	4	33*	-5	-2	0
Cc1cc(/C=C(\C#N)C(=O)NCc2ccccc2)c(C)[nH]1	2	31*	-2	.	12
CN(c1ccccc1)c1ccc(/C=N/NC(=O)CC#N)cc1	8	31*	9	44	15
CC[n+]1c(/C=C/N(C)c2ccccc2)n(-c2ccccc2)c2ccc(-c3nc4ccccc4s3)cc21	.	12	6	100	68*
CCn1c(N)c(C(=O)NC2CCCCC2)sc1=S	-8	43*	0	7	7
N=c1c(C(=O)NCC2CCCO2)cc2c(=O)n3ccccc3nc2n1Cc1ccccc1 (centres undefined)	-375	18	+	2	7
C=CCNc1oc(-c2ccc(Cl)cc2)nc1C#N	-4	13	4	60	-2
COc1ccccc1NC=C1C(=O)OC2(CCCCC2)OC1=O	0	33*	-1	1	4
SMILES	CCHF vOTU inh	GDH-TPI counter	Mtb FBA inh	Mtb bLac sens	MazF activator
CCn1c2ccccc2c2cc(NC(=O)COC(=O)c3cccc(F)c3F)ccc21	0	.	.	.	.
COc1ccc(OC)c(S(=O)(=O)NCC2CCN(C(=O)C(=O)c3cc4ccccc4o3)CC2)c1	2	.	.	.	.
O=C1N(CCCO)CCC12CCCCC2	-11	.	.	.	.
CCOc1ccc(CCNC(=O)c2nnc(CS(=O)(=O)c3ccccc3)o2)cc1OCC	5	3	5	0	6
COC(=O)CSc1nnc(-c2ccc(NS(=O)(=O)c3ccc(C(C)(C)C)cc3)cc2)o1	22	.	.	.	.
COC(=O)[C@]12C[C@H](CC(=O)NCC34CC5CC(CC(C5)C3)C4)C(=O)N(CCC3=CCCCC3)C1=C[C@H](C1CCCC1)O[C@@H]2C	0	.	.	.	.
CC(C)CC(=O)OC(C)(C)[C@@H]1Cc2c(ccc3ccc(=O)oc23)O1	-69	7	182*	0	6
